Drawing on PubChem BioAssay (Tox21), this text covers outcome and Potency for ten molecules.

Test [1] is described as follows: qHTS assay to identify small molecule agonists of the NFkB signaling pathway (AID 1159509; active means well fitted curve in the direction sought with a large enough effect in the signal ratio in the repeat runs, not every such curve was filed as active; the % refers to the signal ratio; further: series mostly up to about 61 µM). A digest of the protocol: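 After overnight attachment, reporter cells received test compounds, DMSO or positive controls and were incubated 5 hr at 37 C. FRET substrate was then added for 1.5 hr at room temperature before dual-emission fluorescence reading.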
Test [2] is described as follows: qHTS assay to identify small molecule agonists of the NFkB signaling pathway - cell viability counter screen (AID 1159515; calls by dose curve; further: series mostly up to about 61 µM; nearly all actives have a fitted effect of over 55% in size). A digest of the protocol: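 Viability in NFkB-bla ME-180 cells was measured by CellTiter-Glo luminescence, 30 min room temperature, in wells already treated 5 hr with compounds and read for reporter FRET.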
For orientation: Quantitative high-throughput screening tests each substance at several concentrations.

Test [3] can be described thus: qHTS assay to identify small molecule agonists of the endoplasmic reticulum stress response signaling pathway (AID 1159516; active means well fitted activation curve with a large enough effect in the signal ratio in the repeat runs, not every such curve was filed as active; the % refers to the signal ratio). A digest of the protocol:
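ER stress element reporter (bla) in HeLa. 1,500 cells/well, overnight attachment; 5 hr compound; 2 hr RT substrate; dual-emission fluorescence.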

A short description of test [4]: qHTS assay to identify small molecule agonists of the endoplasmic reticulum stress response signaling pathway - cell viability counter screen (AID 1159517; calls by dose curve;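 further: HeLa cells carrying an ER stress response element beta-lactamase reporter; series mostly up to about 61 µM; nearly all actives have a fitted effect of over 50% in size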). A digest of the protocol:
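Cells, HeLa ESRE-bla; density, 1,500/well; dosing, 5 hr at 37 C, 5% CO2; readout, CellTiter-Glo luminescence after 30 min RT.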

Test [5] in a line: qHTS assay to identify small molecule antagonists of the retinoid-related orphan receptor gamma (ROR-gamma) signaling pathway - cell viability counter screen (AID 1159520). Further: nearly all actives have a fitted effect of over 50% in size. The method in brief:
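Cytotoxicity was read from cellular ATP (CellTiter-Glo luminescence) after 16 hr at 37 C with 1 uM doxycycline induction. The inducer was added 2 hr after compound transfer to Tet-on ROR gamma CHO cells.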

Test [6] deals with Nuclear receptor ROR-gamma (Homo sapiens) (UniProt P51449). In words: qHTS assay to identify small molecule antagonists of the retinoid-related orphan receptor gamma (ROR-gamma) signaling pathway (AID 1159521; further: nearly all actives have a fitted effect of over 50% in size; further: potency means the concentration at half of the fitted maximal effect). A digest of the protocol: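 Readout: ONE-Glo luciferase luminescence, 30 min at room temperature. System: Tet-on RORγ CHO, RORE-LUC. Sequence: compound 2 h, doxycycline 1 uM final, 16 h at 37 C.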

Test [7] can be described thus: qHTS assay to identify small molecule agonists of the AP-1 signaling pathway - cell viability counter screen (AID 1159525; calls by dose curve; further: nearly all actives have a fitted effect of over 55% in size). The method in brief:
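Luminescent ATP readout (Cell Titer Glo, 30 min RT), normalised to DMSO and tetra n-octyl ammonium bromide controls. Cells were ME-180 AP-1-bla in 0.5% dialyzed FBS Opti-MEM, with a 5 h, 37 °C compound exposure.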

A short description of test [8]: qHTS assay to identify small molecule agonists of the AP-1 signaling pathway (AID 1159526; calls by dose curve).
A short description of test [9]: qHTS assay to identify small molecule agonists of the RXR signaling pathway - cell viability counter screen (AID 1159529).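 Further: HEK 293T cells carrying an RXR-alpha UAS beta-lactamase reporter; series mostly up to about 77 µM; nearly all actives have a fitted effect of over 50% in size.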 The method in brief: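 Tox21 10K compounds were tested for cytotoxicity against GeneBLAzer RXR-alpha HEK 293T cells grown in 2% charcoal-stripped FBS. Exposure lasted 16 hr at 37 C, 5% CO2; viability read by CellTiter-Glo luminescence.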
A short description of test [10]: qHTS assay to identify small molecule antagonists of the retinoid acid receptor (RAR) signaling pathway - cell viability counter screen (AID 1159551). Further: nearly all actives have a fitted effect of over 35% in size. The method in brief: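 Following overnight attachment, C3RL4 reporter cells received DMSO-dissolved compounds and then retinol (1 uM final). Six hours later at 37 C, ATP content was measured by CellTiter-Glo luminescence.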

The nature of test [11]: qHTS assay to identify small molecule antagonists of the retinoic acid receptor (RAR) signaling pathway (AID 1159552; further: nearly all actives have a fitted effect of over 50% in size; further: potency means the concentration at half of the fitted maximal effect). The method in brief:
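Overnight-plated C3RL4 reporter cells get compound, then retinol to 1 uM final; plates sit 6 hr at 37 C, 5% CO2. A luciferase reagent is added and light output recorded after 30 min at room temperature.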

Test [12] in a line: qHTS assay to identify small molecule agonists of the retinoic acid receptor (RAR) signaling pathway (AID 1159553). Further: potency means the concentration at half of the fitted maximal effect. The method in brief:
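Cell line C3RL4, RARE luciferase reporter. Treatment: compounds in DMSO, 6 hr, 37 C, 5% CO2, after overnight plating. Detection: luminescence, 30 min RT after reagent.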

The nature of test [13]: qHTS assay to identify small molecule agonists of the estrogen related receptor (ERR) signaling pathway (AID 1224820). A digest of the protocol: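 Quantitative HTS of the LOPAC library used NTP ERR reporter cells treated 18 h at 37 C. Signal is luminescence after One-Glo addition and a 30 min room-temperature incubation.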
Test [14] in a line: qHTS assay to identify small molecule antagonists of the estrogen related receptor signaling pathway with the pleiotropic PPARgamma coactivator (PGC) cell viability counter screen (AID 1224822; further: series mostly up to about 46 µM). The method in brief: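 qHTS format, DMSO compound stocks pin-transferred onto PGC/ERR cells 6 h after plating; 17.5 h exposure at 37 C, then CellTiter-Fluor fluorescence.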
Test [15] can be described thus: qHTS assay to identify small molecule agonists of the estrogen related receptor signaling pathway with the pleiotropic PPARgamma coactivator (PGC) (AID 1224823). The method in brief: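 Cell-based luciferase assay in the NTP-supplied PGC/ERR line, 2,000 cells/well; 18 h compound exposure at 37 C, luminescence after One-Glo.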
Test [16] can be described thus: qHTS assay to identify small molecule antagonists of the estrogen related receptor (ERR) signaling pathway from Tox21 library - cell viability counter screen (AID 1224834). Further: nearly all actives have a fitted effect of over 30% in size. Further: potency means the concentration at half of the fitted maximal effect. The method in brief: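 Viability readout (CellTiter-Fluor fluorescence, 30 min at 37 C) multiplexed with the ERR assay; cells treated 17.5 h at 37 C with compounds delivered in DMSO.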

Several values for one entry are separate records, joined by “and”; a condition that tells them apart may be missing. Equal values may be shown once. Records with an inconclusive call do not appear. The source holds several records for some structures; these can differ, active in one and inactive in another. Activity calls are given as the source filed them. Unless noted, the call rests on the fitted dose curve; in most records, active means well fitted curve in the direction sought with a large enough effect in the repeat runs; inconclusive means weak or mixed curves; inactive means no such curve, though single readings can be large; an effect the other way counts as inactive or inconclusive.

For `Cn1cnc([N+](=O)[O-])c1Sc1ncnc2nc[nH]c12`, the call in test [1], in [8], in [13] and in test [15] was inactive. Also, the Potency entry in test [2], in [3], in test [4], in [5], in test [7] and in [9] was “inactive” in each case. Moreover, the Potency entry in test [10], in test [12] and in test [14] was “inactive” throughout. The Potency in [6] was 30.5 µM (active) and inactive; in test [11] it was 48.3 µM (active) and inactive.

With `O=C(O)c1ccccc1Nc1cccc(C(F)(F)F)c1`, the molecule was called inactive in test [1] and in test [8]. Moreover, the Potency entry in [2], in [3], in test [4], in [5], in [6] and in test [7] was “inactive” in each case. Further, the Potency entry in test [9], in test [10], in [11], in [12] and in test [16] was “inactive” each time.

`O=C(OCc1ccccc1)c1ccccc1O`: the molecule was called inactive in [1] and in test [8]. Moreover, the Potency result in test [2], in test [3], in test [4], in test [5], in [6] and in [7] was “inactive” throughout. Further, the Potency entry in test [10], in test [11] and in test [16] was “inactive” throughout. The Potency in [12] is 9.62 µM (active).

In the case of `O=[N+]([O-])c1ccc2c(c1)Cc1ccccc1-2`, the molecule was called inactive in [1] and in [8]. Besides, the Potency result in test [2], in [3], in [4], in [5], in test [6] and in [7] was “inactive” in each case. The Potency entry in [9], in test [10], in test [11] and in test [12] was “inactive” each time.

Consider `Cc1ccc2c(n1)Oc1ccc(C(C)C(=O)OCC(=O)N(C)C)cc1C2` (stereo unspecified), for which the call in test [1] and in test [8] was inactive. The Potency entry in [2], in test [3], in test [4], in [5], in test [6] and in test [7] was “inactive” each time. The Potency entry in test [10], in test [11] and in test [16] was “inactive” each time. Besides, the Potency in test [12] is 10.6 µM (active) and 8.41 µM (active).

With `CCCC(=O)O`, the molecule was classed as inactive in test [1] and in [8]. Further, the Potency result in [2], in test [3], in [4], in [5], in test [6] and in test [7] was “inactive” in each case. Moreover, the Potency entry in test [9], in [10], in [11], in test [12] and in [16] was “inactive” in each case.

On to `c1cc(N(CC2CO2)CC2CO2)ccc1OCC1CO1` (stereo unspecified), for which the molecule was called inactive in test [1] and in test [8]. Also, the Potency entry in [2], in test [3], in [4], in test [5], in test [7] and in test [9] was “inactive” throughout. Moreover, the Potency entry in [10] and in test [11] was “inactive” in each case. For the same molecule, the Potency is 54.5 µM (active) and 61.1 µM (active) in test [6]; 48.6 µM (active) in test [16].

Take `O=Cc1ccccc1O`: the result in test [1] and in test [8] was inactive. Besides, the Potency entry in test [2], in [3], in test [4], in test [5], in [6] and in [7] was “inactive” in each case. The Potency entry in [9], in test [10], in test [11] and in test [12] was “inactive” in each case.

For `O=C(/C=C/c1ccccc1)OCc1ccccc1`, the molecule was called inactive in test [1] and in test [8]. For the same molecule, the Potency result in test [2], in test [3], in test [4], in test [5], in [6] and in test [7] was “inactive” throughout. In addition, the Potency entry in test [9], in test [10], in test [11] and in [16] was “inactive” in each case. For the same molecule, the Potency in [12] is 30.6 µM (active) and 29.8 µM (active).

For the molecule `O=c1oc(=O)c2cc3c(=O)oc(=O)c3cc12`, the result in test [1] and in [8] was inactive. Besides, the Potency entry in [2], in [3], in test [4], in test [5], in test [6] and in test [7] was “inactive” each time. Besides, the Potency entry in test [10], in [11], in test [12] and in test [16] was “inactive” throughout.
